This passage reports inhibition results from PubChem BioAssay AID504635 (The Scripps Research Institute Molecular Screening Center, 2011).

This test deals with Troponin I, cardiac muscle (Homo sapiens) + Troponin T, cardiac muscle (Homo sapiens) + Troponin C, slow skeletal and cardiac muscles (Homo sapiens) (UniProt P19429+P45379+P63316). In words: calcium desensitizers of cardiac thin filaments – biochemical, fluorescence readout, confirmation (AID 504635). The following applies: reconstituted cardiac thin filaments, calcium sensitivity fluorescence; at 7.15 µM; hits give high values.

Each structure is given as a SMILES string. This is one part of the list. Values without a mark were called inactive. Rule as the data show it: active = inhibition above about 18%; inactive = the rest.

In general, inhibition refers to the relative decrease from the control value, in per cent. On to `COC1=C[C@@H]2[C@@H]3Cc4ccc(OC)c(O)c4[C@]2(CCN3C)CC1=O`, for which the inhibition was -1.97%.
